This passage reports outcome, Potency and activity change, negative = inhibition results from PubChem BioAssay (NCATS).

Records with an inconclusive call do not appear. Entries that show only a call come without a potency. Values without a mark were called inactive. Activity calls are given as the source filed them. The call rests on the fitted dose curve; in most records, active means well fitted curve in the direction sought with a large enough effect; inconclusive means small, poorly fitted or top-dose-only effect, or another doubt; inactive means no such curve, though single readings can be large; an effect the other way counts as inactive or inconclusive.

Chain of Lysine-specific demethylase 5B (Homo sapiens) (Q9UGL1 whole entry, looked up): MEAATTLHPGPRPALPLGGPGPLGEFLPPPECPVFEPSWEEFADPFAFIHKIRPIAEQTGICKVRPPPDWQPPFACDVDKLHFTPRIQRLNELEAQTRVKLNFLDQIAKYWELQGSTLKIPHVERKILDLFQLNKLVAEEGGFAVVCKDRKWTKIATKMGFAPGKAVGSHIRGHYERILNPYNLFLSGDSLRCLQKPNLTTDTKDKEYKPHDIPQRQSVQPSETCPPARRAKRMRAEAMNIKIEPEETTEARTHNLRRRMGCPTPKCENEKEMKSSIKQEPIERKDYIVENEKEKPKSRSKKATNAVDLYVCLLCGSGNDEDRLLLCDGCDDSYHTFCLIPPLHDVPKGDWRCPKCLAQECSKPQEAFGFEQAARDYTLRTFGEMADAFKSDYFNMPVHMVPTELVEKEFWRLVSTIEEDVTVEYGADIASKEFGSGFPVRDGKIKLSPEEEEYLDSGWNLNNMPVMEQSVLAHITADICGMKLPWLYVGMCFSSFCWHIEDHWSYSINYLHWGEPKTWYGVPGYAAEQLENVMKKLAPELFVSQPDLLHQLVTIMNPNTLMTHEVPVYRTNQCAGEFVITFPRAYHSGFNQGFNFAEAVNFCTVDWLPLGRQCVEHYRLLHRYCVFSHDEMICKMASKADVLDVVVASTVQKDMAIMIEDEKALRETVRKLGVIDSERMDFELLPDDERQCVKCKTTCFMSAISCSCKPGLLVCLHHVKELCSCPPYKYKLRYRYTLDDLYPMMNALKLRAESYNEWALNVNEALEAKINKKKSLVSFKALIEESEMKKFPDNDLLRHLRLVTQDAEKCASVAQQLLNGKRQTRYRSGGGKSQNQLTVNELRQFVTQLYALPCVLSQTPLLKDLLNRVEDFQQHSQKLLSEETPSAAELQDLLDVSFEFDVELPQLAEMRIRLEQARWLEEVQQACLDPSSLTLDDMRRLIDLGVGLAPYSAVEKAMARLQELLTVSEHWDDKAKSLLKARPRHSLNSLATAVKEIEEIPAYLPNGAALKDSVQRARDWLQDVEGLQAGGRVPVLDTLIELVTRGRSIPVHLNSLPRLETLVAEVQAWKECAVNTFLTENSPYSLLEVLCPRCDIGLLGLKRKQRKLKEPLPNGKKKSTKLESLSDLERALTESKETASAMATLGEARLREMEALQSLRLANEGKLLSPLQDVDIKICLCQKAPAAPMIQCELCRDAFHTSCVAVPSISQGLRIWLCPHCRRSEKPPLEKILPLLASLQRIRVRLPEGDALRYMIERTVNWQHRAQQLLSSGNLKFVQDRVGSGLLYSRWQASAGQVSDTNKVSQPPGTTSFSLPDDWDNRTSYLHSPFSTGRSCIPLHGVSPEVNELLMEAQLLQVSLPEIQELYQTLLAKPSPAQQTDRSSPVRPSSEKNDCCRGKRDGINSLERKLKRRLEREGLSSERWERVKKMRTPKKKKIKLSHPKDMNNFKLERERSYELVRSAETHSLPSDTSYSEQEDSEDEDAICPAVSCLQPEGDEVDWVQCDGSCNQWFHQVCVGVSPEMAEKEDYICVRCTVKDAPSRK

In the first assay the target is Lysine-specific demethylase 5B (Homo sapiens) (UniProt Q9UGL1). Description: Optimization screen for KDM5B Histone Demethylases FDH coupled qHTS against the LOPAC library (AID 1347166). The note with it: KDM5B demethylation, FDH-coupled NADH fluorescence (FDH is formaldehyde dehydrogenase); series mostly up to 57.5 µM. In a few lines:
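KDM5BDeltaAP (200nM final) preincubated 10 min with compound, then 12.5uM H3K4Me3, 25uM a-ketoglutarate, ascorbate, Fe(II), NAD+ and FDH added; 50mM HEPES pH 7.5, 0.01% Tween-20. NADH fluorescence (340/450 nm) change over 30 min, room temperature.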
`O=C(O)Cc1cnc[nH]1`: the outcome was inactive. Still for that read-out and setting: for `NCCc1c[nH]c2ccc(O)cc12` the value was “inactive”; for `CC(=O)NCCc1c[nH]c2ccccc12`, “inactive”. Still for that read-out and setting: for `C#CCOC(=O)C1=CCCN(C)C1` the value was “inactive”; for `CNCCc1c[nH]c2ccc(O)cc12`, “inactive”. For the molecule `CC(C)NC(C)Cc1ccc(I)cc1` (centres undefined), the outcome was inactive. Regarding `C[C@@H]1O[C@H](C[N+](C)(C)C)C[C@H]1O`, the call was inactive. Take `C=CCN1CC[C@]23CCCCC2[C@H]1Cc1ccc(O)cc13` (some centres undefined): the molecule was called inactive.

As to `CCCN(CCC)C1CCc2ccc(O)cc2C1` (centres undefined), the result was inactive. Regarding `CC(=O)[C@H]1CCC2C3CC[C@H]4C[C@H](O)CC[C@]4(C)C3CC[C@@]21C` (some centres undefined), the molecule was classed as inactive.

Take `C[N+]1(C)C2CCC1CC(OC(=O)C(CO)c1ccccc1)C2` (centres undefined): the outcome was inactive.

With `COC(=O)[C@@H](N)CCCN=C(N)N[N+](=O)[O-]`, the outcome was inactive. For the molecule `CN[C@@H]1C[C@@H](c2ccc(Cl)c(Cl)c2)c2ccccc21`, the call was inactive. Still for that read-out and setting: for `C[C@@H](N)Cc1cnc[nH]1` the value was “inactive”; for `C[C@]12CCC3C(CC[C@H]4C[C@H](O)CC[C@]34C)C1CC[C@@H]2C(=O)CO` (some centres undefined), “inactive”; for `O=C(N[C@H]1CN2CCC1CC2)c1ccc(Cl)cc1`, “inactive”. On the same count and under the same terms, for `CCCN1CCO[C@@H]2c3cc(O)ccc3OC[C@H]21` the value was “inactive”; for `NC(=NCCC[C@H](N)C(=O)O)N[N+](=O)[O-]`, “inactive”; for `NCCc1c[nH]c2ccccc12`, “inactive”.

On to `O=C(O)CC[N+](=O)[O-]`, for which the molecule was called inactive. On to `CS(=N)(=O)CC[C@H](N)C(=O)O` (some centres undefined), for which the outcome was inactive. Regarding `COc1cc(C(O)CN)ccc1O` (centres undefined), the molecule was classed as inactive. The same measure, in the same setting: for `Oc1ccc2c3c1O[C@H]1c4[nH]c5c(c4C[C@@]4(O)[C@@H](C2)N(CC2CC2)CC[C@]314)C[C@@]1(O)[C@H]2Cc3ccc(O)c4c3[C@@]1(CCN2CC1CC1)[C@H]5O4` the value was “inactive”; for `CC1=NN=C(c2ccc(N)cc2)c2cc3c(cc2C1)OCO3`, “inactive”.

Tested on in another assay: not listed separately
Briefly: Vero cells viability qHTS for Zika virus inhibitors (AID 1347167). The following applies: cytotoxicity counter-screen (Zika); series mostly up to 45.9 µM. In a few lines:
(§1)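 Cells seeded at 2.5 x 10^5 cells/mL in DMEM with 4% FBS and attached overnight at 37 degrees C, then exposed to compound for 24 to 48 hours. Viability read as ATP content by CellTiter Glo luminescence.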
For `CC(=O)N(C)c1cccc(-c2ccnc3c(C(=O)c4cccs4)cnn23)c1`, the Potency result was “inactive”. Still for that read-out and setting: for `C=CCN1CC[C@]23CCCCC2[C@H]1Cc1ccc(O)cc13` (some centres undefined) the value was “inactive”; for `CC(C)Oc1cccnc1N(C)C1CCN(Cc2ccccc2)CC1`, “inactive”.

Tested on in another assay: not listed separately
Description: HepG2 cells viability qHTS for Zika virus inhibitors (AID 1347168). The note with it: Zika counter-screen; series mostly up to 45.9 µM. In a few lines: as §1
In the case of `CC(=O)N(C)c1cccc(-c2ccnc3c(C(=O)c4cccs4)cnn23)c1`, the Potency result was “inactive”.

In the case of `C=CCN1CC[C@]23CCCCC2[C@H]1Cc1ccc(O)cc13` (some centres undefined), the Potency result was “inactive”. Consider `CC(C)Oc1cccnc1N(C)C1CCN(Cc2ccccc2)CC1`, for which the Potency result was “inactive”.

Tested on in the next assay: not listed separately
Briefly: Tertiary RLuc qRT-PCR qHTS assay for Zika virus inhibitors (AID 1347169). Further: top concentration of the series differs between compounds; nearly all actives have a fitted effect of over 55% in size. The following applies: infected Vero cells, reporter luminescence, 48-72 h; series mostly up to 45.9 µM. Put shortly:
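Luminescence read-out: live-cell Renilla luciferase substrate applied to infected Vero cells, signal measured after 1-1.5 hrs. Cells had received compound before ZIKV-RLuc (Cambodian strain, MOI 1-2) infection and were incubated 48-72 hrs at 37 degrees C.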
Consider `C=CCN1CC[C@]23CCCCC2[C@H]1Cc1ccc(O)cc13` (some centres undefined), for which the result was inactive.

`O=[N+]([O-])c1c(Cl)c(Cl)cc(Cl)c1Cl`: the activity change, negative = inhibition was 77.7% [at 3.57 µM]. For the molecule `CC(C)Oc1cccnc1N(C)C1CCN(Cc2ccccc2)CC1`, the molecule was classed as inactive. For the molecule `Nc1c(Cl)c(Cl)c(Cl)c(Cl)c1Cl`, the molecule was classed as inactive.
